Data reported in the supplement of paper PMC13380429.

Tested on: Vero E6 infected with SARS-CoV-2
Experiment: inhibition of SARS-CoV-2 cytopathic effect; higher = more antiviral protection, active = above 15
Settings: 48 h

Measured: inhibition of SARS-CoV-2 cytopathic effect

O=C1C[C@@H](c2ccc(O)cc2)Oc2cc(O)cc(O)c21 [naringenin]
inactive: 1 nM -1.9% | 8.33 nM 0.02% | 100 nM -0.05% | 833.33 nM 0.5% | 10000 nM 0.31%

CCOC(=O)OC(C)OC1=C(C(=O)Nc2ccccn2)N(C)S(=O)(=O)c2ccccc21 (stereo not given) [ampiroxicam]
inactive: 1 nM 1.01% | 8.33 nM -0.58% | 100 nM 1.16% | 833.33 nM 2.1% | 10000 nM 2.74%

Cc1cnc(C(=O)NCCc2ccc(S(=O)(=O)NC(=O)NC3CCCCC3)cc2)cn1 [glipizide]
inactive: 1 nM -3.14% | 8.33 nM -1.53% | 100 nM -0.68% | 833.33 nM -1.78% | 10000 nM 0.54%

CCN(CC)CCCC(C)Nc1ccnc2cc(Cl)ccc12 (stereo not given) [chloroquine]
inactive: 1 nM -1.07% | 8.33 nM -2.02% | 100 nM 0.51% | 833.33 nM -0.4% | 10000 nM -1.51%

OCCn1cc(-c2ccc3c(c2)CC/C3=N\O)c(-c2ccncc2)n1
inactive: 1 nM 8.04% | 8.33 nM 9.39% | 100 nM 8.46% | 833.33 nM 10.2% | 10000 nM 8.08%

C[C@@H]1C/C=C/C=C/C=C/C=C/[C@H](O[C@@H]2O[C@H](C)[C@@H](O)[C@H](N)[C@@H]2O)C[C@@H]2O[C@](O)(C[C@@H](O)C[C@H]3O[C@@H]3/C=C/C(=O)O1)C[C@H](O)[C@H]2C(=O)O [natamycin]
inactive: 1 nM 2.57% | 8.33 nM -0.49% | 100 nM -2.28% | 833.33 nM -6.12% | 10000 nM -4.75%

COc1ccccc1OCC(O)COC(N)=O (stereo not given) [methocarbamol]
inactive: 1 nM -1.87% | 8.33 nM -0.67% | 100 nM -0.79% | 833.33 nM 2.32% | 10000 nM 1.06%

CNCC[C@@H](Oc1ccccc1C)c1ccccc1 [atomoxetine]
inactive: 1 nM 1.13% | 8.33 nM 1.43% | 100 nM 3.37% | 833.33 nM 2.34% | 10000 nM -2.83%

COc1cc2ncnc(Nc3cccc(Cl)c3F)c2cc1OC(=O)N1CCN(C)C[C@H]1C
inactive: 1 nM 1.89% | 8.33 nM 2.48% | 100 nM -1.03% | 833.33 nM -2.96% | 10000 nM -9.49%

CC(C)(C)Cn1c(N)nc2ccc(-c3[nH]c(C(C)(C)C)nc3-c3ccc(F)cc3)nc21
inactive: 1 nM 2.2% | 8.33 nM -0.57% | 100 nM -1.43% | 833.33 nM 11.8%
active: 10000 nM 55.2%

CN1C(=O)N[C@H](Cc2c[nH]c3c(Cl)cccc23)C1=O [necrostatin-2]
inactive: 1 nM -3.13% | 8.33 nM -7.04% | 100 nM -6.01% | 833.33 nM -0.96% | 10000 nM -5.96%

CC1CCN(CCCC(=O)c2ccc(F)cc2)CC1 [melperone]
inactive: 1 nM 1.03% | 8.33 nM -0.88% | 100 nM -1.43% | 833.33 nM 0.99% | 10000 nM 2.13%

O=C(/C=C/c1ccc(O)c(O)c1)O[C@@H]1C[C@](O)(C(=O)O)C[C@@H](O)[C@H]1O [chlorogenic-acid]
inactive: 1 nM -0.66% | 8.33 nM 1.67% | 100 nM 1.61% | 833.33 nM -0.18% | 10000 nM -0.05%

CCOc1ccc(S(=O)(=O)O)c2cccnc12 [actinoquinol]
inactive: 1 nM 0.25% | 8.33 nM 0.94% | 100 nM 0.78% | 833.33 nM 1.14% | 10000 nM -3.36%

COc1cc(N)c(Cl)cc1C(=O)OCCCN1CCCCC1
inactive: 1 nM 3.12% | 8.33 nM -0.29% | 100 nM 3.25% | 833.33 nM 4.22% | 10000 nM 1.72%

FC(F)(F)c1ccccc1-c1cc(C(F)(F)F)c2[nH]c(C3=NOC4(CCCCC4)C3)nc2c1
inactive: 1 nM -0.82% | 8.33 nM 0.77% | 100 nM -0.98% | 833.33 nM -2.13% | 10000 nM -3.97%

CC(C)C[C@@H](N)C(=O)N[C@H]1C(=O)N[C@@H](CC(N)=O)C(=O)N[C@H]2C(=O)N[C@H]3C(=O)N[C@H](C(=O)N[C@H](C(=O)O)c4cc(O)cc(O)c4-c4cc3ccc4O)[C@H](O)c3ccc(c(Cl)c3)Oc3cc2cc(c3O[C@@H]2O[C@H](CO)[C@@H](O)[C@H](O)[C@H]2O[C@H]2C[C@](C)(N)[C@H](O)[C@H](C)O2)Oc2ccc(cc2Cl)[C@H]1O [norvancomycin]
inactive: 1 nM -0.51% | 8.33 nM 2.53% | 100 nM 11.9% | 833.33 nM 1.73% | 10000 nM -2.8%
